This is an account of results in PubChem BioAssay.

A number with no mark means an inactive call. Inconclusive results are not listed. For part of these data: Entries with a potency or affinity are not part of this list. The source made the active and inactive calls.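 The calls were made as follows, unless noted: active = compounds lowering colon cancer cell viability after pretreatment blocking the GSK3B kinase; inactive = the rest.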

The nature of experiment [1]: stimulators of insulin release from INS-1E, primary screen, cell-based, 5 mM glucose, NPC library (AID 1117329;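 active = compound raises insulin release from rat beta cells at 5 mM glucose, no numeric limit stated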). Conditions: rat INS-1E insulin secretion, at 10 µM, hits give high values.
Experiment [2] can be described thus: growth inhibition of GSK3B-pretreated HCT116 cells – cell-based, CellTiter-Glo, 0.2 to 20 µM (AID 1117336). The conditions noted are these: HCT116 viability after GSK3B inhibitor, at 20 µM, hits give high values.
The nature of experiment [3]: inhibition of endothelial tube formation, primary screen, imaging, VEGF stimulated, CD31 staining, tube area, NPC library (AID 1117340;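 active = compound that reduces growth-factor-driven endothelial tube area in a mixed cell culture, no cutoff stated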). Conditions: VEGF-stimulated ADSC/ECFC co-culture, at 10 µM, hits give high values.
Experiment [4] in a line: glucagon-like peptide 1 release enhancers, primary assay, NCI-H716 cell line, NPC library (AID 1117341;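 active = compound raises GLP1 secretion from the human gut endocrine cells, with no numeric limit stated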). Conditions: NCI-H716 cells, at 10 µM, hits give high values.
Experiment [5] in a line: HCT116 colon cancer cell growth inhibition, primary screen, CellTiter-Glo luminescence, NPC library (AID 1117342;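 active = compounds that lower survival of HCT116 colon cancer cells in the luminescence readout, no numeric limit stated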). Conditions: at 20 µM (top of the series).
A short description of experiment [6]: CellTiter-Glo luminescent readout of SW480 viability loss, NPC library primary (AID 1117343;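 active = compounds that lower viability of the colon cancer cells in the luminescence readout, with no numeric limit stated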). Conditions: CellTiter-Glo luminescence; at 20 µM (top of the series). On the technique in general: ATP-based viability assays read luminescence as a measure of living cells.
Experiment [7] is described as follows: decreased DLD-1 cellular survival, CellTiter-Glo luminescent readout, NPC compound collection, primary HTS (AID 1117346;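 active = compounds that lower survival of DLD-1 colon cancer cells in the luminescence readout, no cutoff given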). Conditions: DLD-1 viability, CellTiter-Glo luminescence; at 20 µM (top of the series).
Experiment [8] concerns the target 6-phosphogluconate dehydrogenase, decarboxylating (Homo sapiens) (UniProt P52209). Kind of experiment: 6PGD enzyme inhibitors, primary screen, biochemical, human, recombinant enzyme, NADPH absorbance (AID 1159550;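 active = at least 20% inhibition of 6-phosphogluconate dehydrogenase activity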). Conditions: recombinant 6PGD, NADPH absorbance 341 nm; at 10 µM; hits give high values.
Experiment [9] deals with Aerobactin synthetase IucA (Klebsiella pneumoniae). Kind of experiment: IucA aerobactin synthetase inhibitors, biochemical, Tocris library, absorbance (AID 1345561; call rule not given here;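 also: 100% = enzyme without compound and 0% = no enzyme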). Conditions: purified IucA enzyme assay, absorbance (OD) read-out; hits give low values;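 tested at 8 µM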.
A short description of experiment [10]: modulation of C. elegans fzo-1 (AID 1259413; call rule not given here;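 also: fzo-1 mutant C. elegans worms in liquid wells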). The conditions noted are these: C. elegans fzo-1 modulator screen, mean read-out; hits give high values.
The target in experiment [11] is Calcium-dependent protein kinase 1 (Plasmodium falciparum (isolate 3D7)) (UniProt P62344). Kind of experiment: PfCDPK1 kinase inhibitors, biochemical, TCAMS library (AID 1159585; cut-off not given, nearly all actives have IC50 up to about 0.98 µM;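 also: inhibitors leave more ATP so luminescence rises with inhibition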). The conditions noted are these: recombinant PfCDPK1, Kinase-Glo ATP depletion luminescence.
Experiment [12] deals with Plasmodium falciparum protein kinase 6 (PK6, PF3D7_1337100) (UniProt Q8IDW1). Put plainly: PfPK6 kinase inhibitors, biochemical, TCAMS library (AID 1159586; call rule not given here). Conditions: recombinant PfPK6, Kinase-Glo ATP depletion luminescence.
The target of experiment [13] is Protein kinase 7 (PK7), Plasmodium falciparum 3D7 (PF3D7_0213400) (UniProt Q7YTF7). Put plainly: inhibition of Plasmodium PK7 catalytic activity – biochemical, TCAMS antimalarial set, Kinase-Glo luminescence (AID 1159587; call rule not given here). The conditions noted are these: recombinant PfPK7, Kinase-Glo ATP depletion luminescence.
The target of experiment [14] is Calcium-dependent protein kinase 4 (Plasmodium falciparum (isolate 3D7)) (UniProt Q8IBS5). Put plainly: PfCDPK4 kinase inhibitors, biochemical, TCAMS library (AID 1159588; cut-off not given, nearly all actives have IC50 up to about 0.91 µM). The conditions noted are these: recombinant PfCDPK4, Kinase-Glo ATP depletion luminescence. On the technique in general: Kinase-Glo measures the ATP left after a reaction by luminescence.
The nature of experiment [15]: growth inhibition of DIPG glioma cells, dose response, cell-based, SU-DIPG-XVII, MIPE5.0, CellTiter-Glo, qHTS (AID 1347060; cut-off not given, nearly all actives have AC50 up to about 26 µM;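 as to AC50: cells exposed to compound for 48 hours before viability readout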). The conditions noted are these: SU-DIPG-XVII viability, CellTiter-Glo ATP luminescence.
Experiment [16] in a line: growth inhibition of DIPG glioma cells, dose response, cell-based, SU-DIPG-XIII, MIPE4.0, CellTiter-Glo, qHTS (AID 1347061; cut-off not given, nearly all actives have AC50 up to about 37 µM;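 also: cells exposed to compound for 48 hours before readout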). The conditions noted are these: SU-DIPG-XIII viability, CellTiter-Glo ATP luminescence.
Experiment [17] is described as follows: growth inhibition of DIPG glioma cells, dose response, cell-based, JHH-DIPG-1, MIPE4.0, CellTiter-Glo, qHTS (AID 1347062; cut-off not given, nearly all actives have AC50 up to about 27 µM). Conditions: JHH-DIPG-1 viability, CellTiter-Glo ATP luminescence.
The nature of experiment [18]: growth inhibition of DIPG glioma cells, dose response, cell-based, SU-DIPG-XIII, MIPE5.0, CellTiter-Glo, qHTS (AID 1347064; cut-off not given, nearly all actives have AC50 up to about 23 µM). Conditions: SU-DIPG-XIII viability, CellTiter-Glo ATP luminescence.
Experiment [19] can be described thus: growth inhibition of DIPG glioma cells, dose response, cell-based, SU-DIPG-IV, MIPE4.0, CellTiter-Glo, qHTS (AID 1347063; cut-off not given, nearly all actives have AC50 up to about 30 µM;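 also: compound exposure lasted 48 hours before the viability readout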). Conditions: SU-DIPG-IV viability, CellTiter-Glo ATP luminescence.

Sequence of 6-phosphogluconate dehydrogenase, decarboxylating (Homo sapiens) (P52209 whole entry, looked up): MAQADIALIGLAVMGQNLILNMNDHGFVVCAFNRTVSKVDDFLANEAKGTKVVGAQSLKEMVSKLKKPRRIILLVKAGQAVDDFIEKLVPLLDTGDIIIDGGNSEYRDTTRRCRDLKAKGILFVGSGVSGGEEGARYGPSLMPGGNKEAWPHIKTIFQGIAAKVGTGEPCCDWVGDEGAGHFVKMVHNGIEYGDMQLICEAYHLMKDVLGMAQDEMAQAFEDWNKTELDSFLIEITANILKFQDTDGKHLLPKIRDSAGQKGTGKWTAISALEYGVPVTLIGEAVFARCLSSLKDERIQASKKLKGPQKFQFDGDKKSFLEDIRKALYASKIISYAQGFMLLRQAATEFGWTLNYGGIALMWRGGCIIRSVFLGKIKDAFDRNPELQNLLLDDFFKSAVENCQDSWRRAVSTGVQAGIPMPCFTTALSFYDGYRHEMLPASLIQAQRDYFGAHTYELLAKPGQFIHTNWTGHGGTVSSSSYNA
Sequence of Calcium-dependent protein kinase 4 (Plasmodium falciparum (isolate 3D7)) (Q8IBS5 whole entry, looked up): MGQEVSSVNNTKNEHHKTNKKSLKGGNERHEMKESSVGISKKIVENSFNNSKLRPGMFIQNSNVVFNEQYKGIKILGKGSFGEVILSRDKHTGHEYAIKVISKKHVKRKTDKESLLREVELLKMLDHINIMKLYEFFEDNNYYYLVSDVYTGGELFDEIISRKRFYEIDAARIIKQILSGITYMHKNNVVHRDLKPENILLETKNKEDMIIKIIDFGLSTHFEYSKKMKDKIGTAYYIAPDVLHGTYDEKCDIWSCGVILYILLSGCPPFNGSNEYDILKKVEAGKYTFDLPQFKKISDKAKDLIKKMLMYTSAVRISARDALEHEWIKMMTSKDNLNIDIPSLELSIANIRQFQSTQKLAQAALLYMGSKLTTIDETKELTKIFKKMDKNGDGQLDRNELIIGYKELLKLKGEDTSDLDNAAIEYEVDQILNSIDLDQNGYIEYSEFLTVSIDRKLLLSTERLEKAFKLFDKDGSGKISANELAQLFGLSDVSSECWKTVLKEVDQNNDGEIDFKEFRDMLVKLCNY
Sequence of Plasmodium falciparum protein kinase 6 (PK6, PF3D7_1337100) (Q8IDW1 1-305): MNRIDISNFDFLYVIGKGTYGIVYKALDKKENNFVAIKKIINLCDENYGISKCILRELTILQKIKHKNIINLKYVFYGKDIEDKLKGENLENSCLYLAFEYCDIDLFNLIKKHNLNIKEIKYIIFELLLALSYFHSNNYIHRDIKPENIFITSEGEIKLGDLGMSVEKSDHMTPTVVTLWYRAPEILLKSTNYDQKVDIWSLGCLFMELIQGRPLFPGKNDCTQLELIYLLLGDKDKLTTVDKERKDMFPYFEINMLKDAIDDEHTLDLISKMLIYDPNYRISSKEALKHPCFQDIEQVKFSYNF
Sequence of Calcium-dependent protein kinase 1 (Plasmodium falciparum (isolate 3D7)) (P62344 whole entry, looked up): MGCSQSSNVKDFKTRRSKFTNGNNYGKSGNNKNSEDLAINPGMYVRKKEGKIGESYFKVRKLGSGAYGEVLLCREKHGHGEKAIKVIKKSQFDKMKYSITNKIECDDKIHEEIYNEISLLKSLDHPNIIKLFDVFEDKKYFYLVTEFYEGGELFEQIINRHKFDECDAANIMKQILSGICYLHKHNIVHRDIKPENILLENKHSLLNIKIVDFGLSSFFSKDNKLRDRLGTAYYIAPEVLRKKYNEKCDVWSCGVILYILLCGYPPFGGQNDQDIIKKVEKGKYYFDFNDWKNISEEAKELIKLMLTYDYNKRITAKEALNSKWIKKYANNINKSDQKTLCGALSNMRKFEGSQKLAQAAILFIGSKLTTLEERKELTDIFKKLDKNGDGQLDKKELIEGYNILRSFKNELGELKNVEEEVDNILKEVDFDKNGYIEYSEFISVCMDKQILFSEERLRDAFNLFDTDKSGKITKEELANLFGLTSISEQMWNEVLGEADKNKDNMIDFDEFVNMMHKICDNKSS
Sequence of Protein kinase 7 (PK7), Plasmodium falciparum 3D7 (PF3D7_0213400) (Q7YTF7 1-343): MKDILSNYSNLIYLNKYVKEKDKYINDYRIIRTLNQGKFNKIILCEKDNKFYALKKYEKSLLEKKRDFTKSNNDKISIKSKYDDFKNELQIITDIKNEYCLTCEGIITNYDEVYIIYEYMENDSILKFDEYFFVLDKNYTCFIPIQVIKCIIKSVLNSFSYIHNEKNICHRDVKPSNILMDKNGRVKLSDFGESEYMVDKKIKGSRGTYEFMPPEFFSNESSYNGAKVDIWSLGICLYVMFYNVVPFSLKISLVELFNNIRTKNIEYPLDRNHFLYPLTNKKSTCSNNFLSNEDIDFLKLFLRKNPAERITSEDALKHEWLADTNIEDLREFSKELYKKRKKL

The term inhibition denotes the change of the read-out against control, counted positive when it falls. By remaining activity is commonly meant the share of the control activity or signal that is left under treatment. Turning to `C[C@@](Cc1ccc(O)c(O)c1)(NN)C(=O)O`, the insulin secretion stimulation in experiment [1] is 0.3%. Further, the viability decrease in experiment [2] was 48.3%. Moreover, the tube area decrease in experiment [3] is -3.9%. Moreover, in [4], the GLP1 secretion stimulation is -1.3%. Besides, in experiment [5], the inhibition of viability is 27.4%. Besides, the viability decrease (inhibition) in [6] was 88.8% (active); in experiment [7] it was 11.7%. The inhibition in experiment [8] is -4.83%. In experiment [9], the remaining activity was 93.6%.

`NC(N)=N/N=C/c1c(Cl)cccc1Cl`: in [1], the insulin secretion stimulation is -0.5%. In addition, the viability decrease in [2] was 60% (active). Further, the tube area decrease in experiment [3] is 18.2%. In addition, the GLP1 secretion stimulation in experiment [4] was 2.1%. For the same compound, the inhibition of viability in experiment [5] was 80.7% (active). The viability decrease (inhibition) is 99.6% (active) in experiment [6] and 45.4% in [7]. Further, the inhibition in [8] was 14%. Further, the remaining activity in experiment [9] is 99.1%.

`O=c1c(-c2ccccc2)c1-c1ccccc1`: the insulin secretion stimulation in experiment [1] is 0.3%. In addition, in experiment [2], the viability decrease is 41.9%. Further, the tube area decrease in experiment [3] was 103% (active). In [4], the GLP1 secretion stimulation was -2.9%. For the same compound, in experiment [5], the inhibition of viability was 64.4% (active). Moreover, the viability decrease (inhibition) is 106% (active) in experiment [6] and 64.3% (active) in [7]. Further, the mean signal in experiment [10] was 254.

As usually defined, the AC50 is the concentration giving half of the maximal activity seen. As to `CCCCc1ccc2nc(NC(=O)OC)[nH]c2c1`, the insulin secretion stimulation in experiment [1] is -1.7%. Further, the viability decrease in experiment [2] was 91.7% (active). Also, the tube area decrease in experiment [3] was 108% (active). In addition, the GLP1 secretion stimulation in experiment [4] is -5.4%. Moreover, the inhibition of viability in experiment [5] is 67.5% (active). Besides, the results for the viability decrease (inhibition) in experiment [6] and in experiment [7] were 33.8% and 50.6% (active), respectively. Further, the outcome in experiment [11], in experiment [12], in experiment [13] and in [14] was inactive. Besides, the AC50 in [15] is 0.186 µM (active).

In the case of `COC(=O)[C@@H]1[C@H]2C[C@H]3c4[nH]c5ccccc5c4CCN3C[C@@H]2CC[C@@H]1O`, the insulin secretion stimulation in experiment [1] is 1.1%. Also, the viability decrease in experiment [2] is -73.5%. Besides, in experiment [3], the tube area decrease is 10.7%. In addition, the GLP1 secretion stimulation in [4] is -0.7%. The inhibition of viability in [5] was 13.8%. Besides, the viability decrease (inhibition) is 18.3% in experiment [6] and -9.4% in experiment [7]. The inhibition in experiment [8] was 2.13%. The compound was classed as inactive in experiment [15], in experiment [16], in experiment [17] and in experiment [18].

`CCCCC(=O)O[C@]1(C(=O)CO)[C@@H](C)C[C@H]2[C@@H]3CCC4=CC(=O)C=C[C@]4(C)[C@@]3(F)[C@@H](O)C[C@@]21C`: in [1], the insulin secretion stimulation was -4.4%. Besides, in experiment [2], the viability decrease is -106%. Besides, in [3], the tube area decrease was 2.4%. In experiment [4], the GLP1 secretion stimulation is 8.1%. The inhibition of viability in [5] was 12.9%. Moreover, the viability decrease (inhibition) in experiment [6] is -0.4%; in experiment [7], 11%. Moreover, the inhibition in experiment [8] is -3.61%. Moreover, the result in experiment [15] was inactive.

As to `C[N+]1(C)[C@@H]2CC(OC(=O)[C@H](CO)c3ccccc3)C[C@H]1[C@@H]1O[C@@H]12` (some centres not stated), the insulin secretion stimulation in experiment [1] was 0.2%. The viability decrease in [2] was -19.7%. Further, the tube area decrease in experiment [3] was 5.6%. In addition, the GLP1 secretion stimulation in experiment [4] was -2.3%. Moreover, in experiment [5], the inhibition of viability was 2%. The viability decrease (inhibition) is -6.3% in experiment [6] and -6.1% in [7]. For the same compound, the inhibition in experiment [8] was 0.481%. Besides, the compound was called inactive in experiment [15], in [16], in [17], in experiment [19] and in experiment [18].
